# Data taken from PubChem BioAssay (NCI).
# This is part of a sample that, as a whole, favours compounds with a hit. Of some 83,000 tested, about 20% had one in any assay.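 Method: cells in 96-well plates; compound added at one concentration; 48 h incubation; percent growth measured; values under 10 scored active.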 Calls of active or inactive are those of the source.
# System: HT29 colon
# Experiment: NCI-60 one-dose screen, 48 h (100 = growth as untreated, 0 = no growth, -100 = all killed)
# Conditions: 10 µM unless noted
row,Compound,growth
1,O=C(Nc1ccc(Cl)c(C(F)(F)F)c1)Nc1ccc2oc(=O)ccc2c1,65.4% (inactive)
2,COc1ccc2[nH]cc(/C=N/Nc3ccnc4cc(Cl)ccc34)c2c1,-42.3% (active)
3,O=C1Nc2ccccc2/C1=C/c1ccc(OCC(=O)c2ccccc2)cc1,117% (inactive)
4,NS(=O)(=O)c1nnc(/N=C/c2c(O)[nH]c3ccccc23)s1,105% (inactive)
5,COc1cc(/C=C2/C(=O)Nc3ccc(Cl)cc32)ccc1OCc1ccc(Cl)cc1,94.1% (inactive)

# System: SNB-75 CNS
# Experiment: as above
# Conditions: 10 µM unless noted
row,Compound,growth
1,CC1=C(C)C(=O)C(Nc2ccc(C)cc2)=C(Br)C1=O,89% (inactive)
2,Cc1ccc(N2CCN(C3=C(Cl)C(=O)c4ncccc4C3=O)CC2)cc1,99.1% (inactive)
3,COc1ccc2[nH]cc(-c3nc(N)nnc3-c3cn(C)c4ccc(Br)cc34)c2c1,-4.14% (active)
4,O=C(/C=C/c1ccccc1Cl)Nc1ncc(Cc2cc(Cl)ccc2Cl)s1,1.14% (active)
5,CN(C)S(=O)(=O)c1ccc(-c2nc(C(Cl)Cl)nc3cc(-c4ccc(F)cc4)nn23)cc1,48.3% (inactive)
6,Fc1ccc(-c2cn3c(-c4c[nH]c5ccc(Br)cc45)csc3n2)cc1,-7.44% (active)
7,C#Cc1nc(/C=C/CCCCCCC(=O)NO)cs1,-17.1% (active)
8,C#C[C@]1(O)CC[C@H]2[C@@H]3CC=C4c5sc(Nc6ncccc6C)nc5CC[C@]4(C)[C@H]3CC[C@@]21C,-2.92% (active)
9,CC(C)=CCC[C@](C)(O)[C@H]1CC[C@]2(C)[C@@H]1CC[C@@H]1[C@@]3(C)CC[C@H](N)C(C)(C)[C@@H]3CC[C@]12C,87.2% (inactive)
